Hits are enriched below; roughly 1.7% of the tested compounds scored in any of these assays.
PTHR1 agonist: PTHR1 (human) receptor agonism; Q03431; HEK293 GP2 PTHR1 cells, GloSensor cAMP luminescence, 1 h; Potency, µM (series often up to 115 µM), for inactives: at the top dose activation, most hits filed as activators; 410,000 tested, 0.075% active; AID 743266; note: nearly all actives have a fitted effect of over 55% in size
Target sequence (Q03431 whole entry, looked up): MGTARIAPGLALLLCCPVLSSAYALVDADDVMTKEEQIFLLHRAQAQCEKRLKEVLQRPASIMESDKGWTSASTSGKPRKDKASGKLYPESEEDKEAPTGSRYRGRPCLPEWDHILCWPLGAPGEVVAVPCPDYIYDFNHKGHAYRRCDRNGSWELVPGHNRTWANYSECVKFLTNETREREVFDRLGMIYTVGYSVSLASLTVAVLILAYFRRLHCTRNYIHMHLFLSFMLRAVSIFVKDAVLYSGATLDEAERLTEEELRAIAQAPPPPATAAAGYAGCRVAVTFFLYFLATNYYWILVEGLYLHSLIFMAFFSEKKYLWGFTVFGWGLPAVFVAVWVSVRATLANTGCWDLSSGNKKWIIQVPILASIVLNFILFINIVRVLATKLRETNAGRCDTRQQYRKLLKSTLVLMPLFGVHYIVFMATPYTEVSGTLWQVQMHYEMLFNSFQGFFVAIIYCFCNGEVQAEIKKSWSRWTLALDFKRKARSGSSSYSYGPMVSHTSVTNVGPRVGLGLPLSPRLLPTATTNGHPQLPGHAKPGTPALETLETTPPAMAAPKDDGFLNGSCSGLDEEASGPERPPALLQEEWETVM
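HEK-293-derived GP2 cells expressing PTHR1 and a GloSensor cAMP reporter, 3,000/well, plated overnight, given luciferin plus IBMX (each 0.5 mM as added) for 1 h at 37 °C, then compound for 1 h at 37 °C. Luminescence was read after 15 min at room temperature.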
GLP-1R agonist: activates the human GLP-1 receptor; P43220; HEK293 GLP-1R CRE-luciferase, luminescence, 4-6 h; cells express a hypersensitive GLP-1R form; Potency, µM (titrated, usually from 45.6 µM), for the others: at the highest dose activation, most hits filed as activators; 380,000 tested, 0.007% active; AID 624172; note: % of control where 0% means no effect
GLP-1R inv ag: inverse agonists of human GLP-1 receptor; P43220; HEK293 GLP-1R CRE-luciferase, luminescence, 24 h; GLP-1R form is constitutively active; 410,000 tested, 1.6% active; Potency, µM (top dose mostly 38.3 µM), for the others: at the highest dose activity change, negative = inhibition, usual class: inhibitors; note: % is set by controls: 0 for no effect and ±100 for the full control effect; nearly all actives have a fitted effect of over 55% in size
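Using stably transfected HEK293 (constitutively active GLP-1R, cAMP-luciferase reporter), compounds were incubated 24 hr and luciferase measured by luminescence.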
GLP1R cytotox: cytotoxic in the GLP-1 receptor inverse agonist counter-screen; HEK293 cAMP-luciferase reporter cells, luminescence, 24 h; Potency, µM (series often up to 38.3 µM), inactives show top-dose activity change, negative = inhibition, usual class: inhibitors; 410,000 tested, 0.13% active;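 note: loss of luciferase light is scored as toxicity; % is set by controls: 0 for no effect and ±100 for the full control effect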
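1536-well qHTS counterscreen of the MLSMR; 200 cells/uL, 12 h pre-incubation, 23 nL cpd, 24 h at 37 deg C 5% CO2, luciferase detection reagent, 12 min RT, luminescence. Inhibition = undesired.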
Active calls of the source: *; i = inactive; ? = inconclusive; / = not tested or not shown; [ ] = dose if it differs, or a comment. Calls come from the whole dose curve; as a rule, active = well fitted curve in the direction sought with a large enough effect; inconclusive = small, poorly fitted or top-dose-only effect, or another doubt; inactive = no such curve, though single readings can be large; an effect the other way counts as inactive or inconclusive. Potency is the fitted concentration of half-maximal effect.

SMILES | PTHR1 agonist | GLP-1R agonist | GLP-1R inv ag | GLP1R cytotox
Cc1ccc(Nc2nc(-c3cccs3)cs2)nc1 | -20% | -5% | 3.5µM* | -22%
O=C(Nc1ccncc1)C1CCCN(S(=O)(=O)c2cccc3cccnc23)C1 (stereo unspecified) | -15% | 8% | 1.8µM* | -24%
O=C(Cc1cccc(C(F)(F)F)c1)NCc1cccc(Cl)c1 | -13% | 10% | 10µM* | 0%
CC(C)(C)OC(=O)N1CCC(c2c(C(=O)NCCN3CCCC3)cnn2-c2ccc(Cl)cc2)CC1 | i | / | -29% | -3%
CCOc1ccc2oc(=O)cc(CN3CCN(Cc4ccc(F)cc4)CC3)c2c1 | i | / | -6% | 4%
COc1ccccc1CNC(=O)CCC1N=C2c3ccccc3N=C(SCc3ccc(C)cc3)N2C1=O (stereo unspecified) | i | / | ? | -19%
COc1ccc(N2C(N)=C(C#N)C(c3cc(CN4CCOCC4)cs3)C3=C2CCCC3=O)cc1 (stereo unspecified) | i | / | 5% | -14%
CCc1cccc(CC)c1-n1c(SCC(=O)N2CCCc3ccccc32)nc(O)cc1=O | -19% | -1% | 10µM* | -18%
COc1ccc(/C=C2/SC(=S)N(CCCC(=O)Nc3ccc(O)cc3)C2=O)cc1 | -29% | 5% | 5.6µM* | ?
C1=CCN(c2nc(N3CCOCC3)nc(N3CCCc4ccccc43)n2)CC1 | -12% | 7% | 11µM* | 1%
O=C(Nc1ccc(F)cc1)Nc1ccc(N2CCCC2)c(S(=O)(=O)Nc2ccccc2Cl)c1 | -32% | -9% | ? | -6%
COc1ccc(-c2nc(N3CCCCCC3)sc2C(=O)c2ccccc2)cc1 | -8%[57.5 µM] | 5% | 2µM* | 29%
COc1ccccc1OCCNC(=O)c1cc(C2CC2)nc2c1cnn2C(C)C | -7% | -2% | 2% | -15%
CCCCC(O)(c1ccccc1)C(CN1CCOCC1)c1ccccc1 (stereo unspecified) | -9% | 2% | 10µM* | -1%
Oc1ccccc1-c1nc2ccccc2nc1-c1ccccc1 | -3% | 24% | 11µM* | -3%
Cc1ccc(-c2nnn(CC(=O)N(Cc3ccco3)C(C(=O)NC(C)(C)C)c3ccc(C)o3)n2)o1 (stereo unspecified) | -21% | 0% | 1.3µM* | 1%
[2H]c1c([2H])c([2H])c(C(=O)c2sc(N3CCCCCC3)nc2-c2ccccc2)c([2H])c1[2H] | -21% | 1% | ? | 13%
O=C(CSc1nc(Nc2ccccc2)nc(N2CCOCC2)n1)Nc1cccc([N+](=O)[O-])c1 | -23% | 7% | 11µM* | 2%
Cc1nc(C)c(-c2ccc(SCC(=O)Nc3ccccc3F)nn2)s1 | -77% | / | 38% | -8%
COC(=O)Cc1ccc(NC(=O)c2ccc(C(C)(C)C)cc2)cc1 | -15%[57.5 µM] | -1% | 4.5µM* | ?
Cc1ccc(NC(=O)CSCc2cnn(-c3ccccc3)c2-n2cccc2)c(Cl)c1 | -41% | / | 10µM* | 22%
CCOC(=O)c1ccc(NC(=S)N(CCN2CCCCCC2)Cc2ccco2)cc1 | i | 8% | 6.3µM* | ?
COc1ccc(CN2CCN(CCCc3ccccc3)C(CCO)C2)c(O)c1 (stereo unspecified) | i | -5% | -15% | -10%
O=C(CNc1cccc(S(=O)(=O)N2CCCCC2)c1)Nc1ccc(C(F)(F)F)cc1 | -33% | 12% | ? | -3%
CC(C)c1cccc(C(C)C)c1OC(=O)[C@H]1OC(c2ccc(Br)cc2)=C[C@@H]1c1ccc(Br)cc1 | -86% | -2% | 13µM* | -7%
SMILES | PTHR1 agonist | GLP-1R agonist | GLP-1R inv ag | GLP1R cytotox
O=C(NCc1ccccc1)C(c1cccc2ccccc12)n1c(=O)c(-c2cc3ccccc3[nH]2)nc2ccccc21 (stereo unspecified) | i | / | ? | 390%
Cc1ccc(N2C(=O)N3[C@H](c4ccc(Cl)cc4)[C@@H]4C(=O)N(C5CCCCC5)C(=O)[C@@H]4[C@]3(Cc3ccccc3)C2=O)cc1 | -35% | -2% | ? | -2%
Cc1cc2nc3c(=O)[nH]c(=O)nc-3n(C[C@H](O)[C@H](O)[C@H](O)COP(=O)(O)OP(=O)(O)OC[C@H]3O[C@@H](n4cnc5c(N)ncnc54)[C@H](O)[C@@H]3O)c2cc1C | / | 13% | / | /
CCOC(=O)C(C)NC(=O)c1cc2c(=O)[nH]c3ccc(C)cc3c2s1 (stereo unspecified) | i | / | 7% | 0%
COc1ccc(S(=O)(=O)c2cn(CC(=O)Nc3cc(C)ccc3C)c3ccccc3c2=O)cc1 | -21% | -1% | 9% | 1%
CCN1CCN(CC(=O)Nc2sc3c(c2C#N)CCC(C)C3)CC1 (stereo unspecified) | i | 3% | 2µM* | -9%
Cc1ccc2c(c1)Oc1ccc(NC(=O)CCl)cc1C(=O)N2 | -31% | 7% | 11µM* | ?
O=C(CN1C(=O)NC2(CCc3ccccc32)C1=O)c1ccc(Cl)cc1 (stereo unspecified) | -4% | 16% | ? | 0%
C/C=C1\NC(=O)[C@H]2CSSCC/C=C\[C@H](CC(=O)N[C@H](C(C)C)C(=O)N2)OC(=O)C(C(C)C)NC1=O (stereo partly specified) | / | 2% | / | /
Nc1nc2[nH]cc(CCc3ccc(C(=O)NC(CCC(=O)O)C(=O)O)cc3)c2c(=O)[nH]1 (stereo unspecified) | / | 2% | / | /
CSC(=S)N/N=C/c1ccc(Br)cc1 | -9% | -6% | ? | 11µM*
CC(=O)c1cccc(NC(=O)c2noc3c2CC(C)CC3)c1 (stereo unspecified) | -16% | / | 18% | -6%
Cc1ccc(C)c(OCC(=O)Nc2ccc3c(c2)OCO3)c1C | -12%[57.5 µM] | 7% | 7.9µM* | ?
COc1ccc(Cl)cc1NC(=O)c1c(NCc2cccs2)sc2c1CCC(C)C2 (stereo unspecified) | 0% | / | ? | -8%
CCOC(=O)c1c(CSc2ccccc2)n(C)c2cc(Br)c(OCC(O)CNC(CO)(CO)CO)cc12 (stereo unspecified) | -9% | 0% | 8.9µM* | ?
CC(C)=CCOc1ccc([C@@H]2COc3c(ccc4c3C=CC(C)(C)O4)C2)c(O)c1 | -39% | -3% | 10µM* | ?
O=C(Nc1cccc(F)c1)N1CCN(C/C=C/c2ccccc2)CC1 | -18% | -3% | 8.9µM* | -15%
CC(C)(C)c1ccc(C(=O)Nc2cccnc2)cc1 | -14% | -1% | ? | -19%
COc1ccc(-c2nc3scc(CCNS(=O)(=O)c4ccc(F)c(C(F)(F)F)c4)n3n2)cc1OC | -4% | / | -15% | -3%
CCN(CC)c1ccc(-n2nc3cc(C)c(NC(=O)c4ccccc4F)cc3n2)cc1 | -22% | / | 5% | 0%
CCCCC[C@H]1CN(Cc2ccccc2)C(=O)[C@@H]1CC(=O)NCc1ccccc1 | -91% | -4% | 10µM* | -24%
CCCCc1ccc(NC(=O)Nc2cccnc2)cc1 | i | -3% | 7.1µM* | 2%
CCOc1ccc(C(C(=O)NC2CCCC2)N(Cc2ccccc2)C(=O)c2nsc(Cl)c2Cl)cc1 (stereo unspecified) | -18% | -4% | 10µM* | 3%
CCOC(=O)[C@]12CCCC=C1N(CCc1ccc(OC)c(OC)c1)C(=O)[C@H](CC(=O)NCc1ccccc1)C2 | -17% | / | -16% | 0%
COc1ccc(NC(=O)c2sc3nc(C)c(C(=O)Nc4ccc(C)cc4C)c(-c4ccc(C)o4)c3c2N)cc1 | i | / | -2% | 8%
CC1Cc2ccccc2N1S(=O)(=O)c1nnc(NC(=O)c2ccccc2Br)s1 (stereo unspecified) | -3% | / | 10µM* | -4%
Cc1ccc(C)c(Nc2cc(C)nc3ccccc23)c1 | i | -6% | 7.1µM* | ?
CC(C)(C)NC(=O)[C@H]1CC[C@H]2[C@@H]3CC=C4C=C(C(=O)O)CC[C@@]4(C)[C@H]3CC[C@]12C | / | -6% | / | /
Cc1cc(F)ccc1S(=O)(=O)Nc1ccccc1C(=O)Nc1ccccc1-c1nc2ccccc2[nH]1 | -32% | -20% | 6.3µM* | ?
COC(=O)c1ccc(/C=C2\SC(=S)N(CCCC(=O)NCCCN3CCOCC3)C2=O)cc1 | -25% | -5% | -16% | 8.9µM*
